The structures appear in SMILES notation. Where two headings read alike, the source gives them in different places.

Parameters in all cases: species or system human, MV4-11 + K-562 + COLO205 + SK-N-BE2 + OVCAR-8
For experiment [1], the system named is PIK3CB. The following applies: read-out: apparent Kd, compound concentrations: 100 nM and 1000 nM (sheet 'Samples'), n = 1.
For experiment [2], the system named is PKN2. To be noted: read-out: apparent Kd, n = 1.
Experiment [3] has as its system ROCK2. To be noted: read-out: apparent Kd, n = 1.
Experiment [4] concerns ROCK1. To be noted: read-out: apparent Kd, n = 1.
For experiment [5], the system named is PLK1. To be noted: read-out: apparent Kd, compound concentrations: 100 nM and 1000 nM (sheet 'Samples'), n = 1.
Experiment [6] relates to SLK. The following applies: read-out: apparent Kd, n = 1.
Experiment [7] deals with TESK1. The following applies: read-out: apparent Kd; compound concentrations: 100 nM and 1000 nM (sheet 'Samples'), CATDS: 1; n = 1.
[8] abbreviates: compound concentrations:100 nM and 1000 nM (sheet 'Samples').

`O=c1cc(N2CCOCC2)nc2n(Cc3ccc(F)c(Cl)c3)ccn12` [GSK2297099A]: in experiment [1] (CATDS: 0.58054918147360901), the potency estimated from few doses is 32.5 nM.

For the molecule `Cc1nn2c(=O)cc(N3CCOCC3)nc2n1Cc1cccc(Cl)c1Cl` [GSK2342769A], the potency estimated from few doses in experiment [1] (CATDS: 0.39167168284884402) is 14.2 nM.

With `Cc1ccccc1Cn1ccn2c(=O)cc(N3CCOCC3)nc12` [GSK2269905A], the potency estimated from few doses in experiment [1] (CATDS: 0.94535386241692498) was 41.9 nM.

As to `Cc1c(Cn2c(C)c(C)n3c(=O)cc(N4CCOCC4)nc23)cccc1C(F)(F)F` [GSK2328680_KCGS], in experiment [1] (CATDS: 1), the potency estimated from few doses was 45.8 nM.

For the molecule `Cc1nn2c(=O)cc(N3CCO[C@H](C)C3)nc2n1Cc1cccc(Cl)c1Cl` [GSK2373693A], the potency estimated from few doses in experiment [1] (CATDS: 1) is 11.8 nM.

On to `CCn1c(-c2ccncc2)nc2cnccc21` [SB-735216], for which, in experiment [2] (compound concentrations: 100 nM and 1000 nM (sheet 'Samples'), CATDS: 0.34889068310517501), the potency estimated from few doses is 2400 nM.

In the case of `CCn1c(-c2nonc2N)nc2ccccc21` [SB-693162], the potency estimated from few doses was 157 nM in experiment [2] (setting [8]) and 1820 nM in experiment [3] (setting [8]).

For `CC1=C(C(=O)Nc2ccc3[nH]ncc3c2)C(c2ccc(F)cc2)N=C(c2ccc(C(F)(F)F)nc2)N1` (stereo not drawn) [GSK317354A], the potency estimated from few doses in experiment [4] (compound concentrations: 100 nM and 1000 nM (sheet 'Samples'), CATDS: 0.52745543701192599) is 630 nM; in experiment [3] (compound concentrations: 100 nM and 1000 nM (sheet 'Samples'), CATDS: 0.475261399355146), 777 nM.

As for `CC1=C(C(=O)Nc2cc3cn[nH]c3cc2F)C(c2ccc(C(F)(F)F)cc2)CC(=O)N1` (stereo not drawn) [GSK429286A], the potency estimated from few doses in experiment [4] (compound concentrations: 100 nM and 1000 nM (sheet 'Samples'), CATDS: 0.46177660943925602) is 57.8 nM; in experiment [3] (compound concentrations: 100 nM and 1000 nM (sheet 'Samples'), CATDS: 0.48334108773041601) it was 53 nM.

Turning to `COc1cc2ncn(-c3cc(OCC4CCCO4)c(C(N)=O)s3)c2cc1OC` (stereo not drawn) [GSK204607A], the potency estimated from few doses is 838 nM in experiment [5] (CATDS: 0.33403432138317102); 1160 nM in experiment [6] (compound concentrations: 100 nM and 1000 nM (sheet 'Samples'), CATDS: 0.28828322823587899).

`COC(=O)c1cccc(NC(=O)NC2CCN(c3ccnc(Nc4ccc(F)cc4)n3)C2)c1` (stereo not drawn) [GSK1379725A]: in experiment [7], the potency estimated from few doses is 1320 nM.

On to `CC1=C(C(=O)Nc2ccc3[nH]ncc3c2)C(c2ccc(Cl)c(Cl)c2)CC(=O)N1` (stereo not drawn) [GSK299115A], for which the potency estimated from few doses was 112 nM in experiment [4] (setting [8]) and 140 nM in experiment [3] (setting [8]).

As for `O=C1NC(=O)C(c2ccccc2Cl)=C1Nc1cccc(Cl)c1` [SB-342409], the potency estimated from few doses in experiment [6] (setting [8]) is 811 nM.

Take `CSc1ccc(NC2=C(c3ccccc3Cl)C(=O)NC2=O)cc1` [SB-342411]: in experiment [6] (setting [8]), the potency estimated from few doses is 1400 nM.

Consider `Cl.NC(=O)c1cccc(Nc2nccc(Nc3ccc(Oc4cccc(Cl)c4)c(Cl)c3)n2)c1` [GW659008A], for which the potency estimated from few doses in experiment [7] was 1780 nM.

As for `COc1ccc2ncn(-c3cc(O[C@H](C)c4ccccc4C(F)(F)F)c(C(N)=O)s3)c2c1` [GSK317315A], in experiment [5] (CATDS: 0.88975940081611404), the potency estimated from few doses was 128 nM.

For the molecule `Cc1ccccc1COc1cc(-n2cnc3cc(Cl)ccc32)sc1C(N)=O` [GW813349X], the potency estimated from few doses in experiment [5] (CATDS: 1) is 1570 nM.

As to `CN(C)CCCn1c(-c2nonc2N)nc2cnccc21` [SB-751399-B], the potency estimated from few doses in experiment [4] (compound concentrations: 100 nM and 1000 nM (sheet 'Samples'), CATDS: 0.43789550307339298) is 1470 nM; in experiment [3] (compound concentrations: 100 nM and 1000 nM (sheet 'Samples'), CATDS: 0.58263169675533599), 821 nM.

Source of the values: article PMC11062922 (Nature Chemical Biology, 2023).
